Growth inhibition data for 35 compounds are collected here from PubChem BioAssay (NCI).

Several values for one entry are separate records, joined by “and”; a condition that tells them apart may be missing. Equal values may be shown once. This is part of a sample that, as a whole, favours compounds with a hit. Of some 79,000 tested, about 15% had one in any assay. Where a structure was tested more than once in an assay, its records may differ in their call. Activity calls are given as the source filed them. Cut-off read from the data, not from the text of the source: active = growth inhibition above about 70%; inactive = the rest.

A short description of the assay: NCI Yeast Anticancer Drug Screen. Data for the rad50 strain (AID 155).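 Note: 0% = growth of vehicle-only cultures of the same strain.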 As to conditions: S. cerevisiae rad50 strain growth inhibition; at 5.0 µM (retest, dose inferred, filed as 0.5); stronger effect = higher value. In a few lines:
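Readout: growth inhibition relative to vehicle-treated cultures. Compound exposure was carried out in a genetically defined yeast strain deficient in DNA damage repair.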
As to `CNC(=O)OCc1c(COC(=O)NC)c(C)n(-c2ccc(Cl)c(Cl)c2)c1C`, the growth inhibition was 25% (inactive).
To `COc1ccc2nc(N/N=C/c3sccc3C)cc(C)c2c1` belongs 4% (inactive); to `CCCCCCCCCCCC[N+](C)(C)Cc1ccccc1` (tested in a mixture with another compound), 79% (active) and 69% (inactive) and 58% (inactive).
To `CC(C)c1ccc(O)c(=O)cc1` belongs 6% (inactive) and 0% (inactive).
To `O=C(O)/C=C\C(=O)NNc1ccc(Br)cc1` belongs 10% (inactive); to `S=c1[nH]nc(Cc2ccccc2)c(=S)[nH]1`, 63% (inactive).
Turning to `COc1ccc2nc3cccc([N+](=O)[O-])c3c(NCCCO)c2c1`, the growth inhibition is 95% (active).
To `CCN(CC)CCSc1c2ccccc2nc2cc(NCC(=O)Nc3ccccc3-c3ccccc3NC(=O)CNc3ccc4c(SCCN(CC)CC)c5ccccc5nc4c3)ccc12` belongs 23% (inactive).
Turning to `Cc1ccc(N(C=O)c2c([N+](=O)[O-])cc([N+](=O)[O-])c3c2=[N+]([O-])CN=3)cc1`, the growth inhibition was 13% (inactive).
For the compound `Nc1ccccc1SSc1ccccc1N`, the growth inhibition is 27% (inactive) and 9% (inactive) and 56% (inactive).
To `COc1ccc(C(=O)OCCc2ccccc2)cc1` belongs -3% (inactive); to `COc1ccc(C(=O)NCCN(C)C)c2nc3ccccc3cc12`, 73% (active).
`NCC(O)CSCc1ccc(Cl)cc1` (stereo not given): the growth inhibition is 5% (inactive).
As to `O=c1[nH]c(=O)n(CCCO)cc1F`, the growth inhibition is 42% (inactive).
For `CCCCCCCCCCCC[N+](C)(C)C`, the growth inhibition is -9% (inactive) and -3% (inactive) and 12% (inactive).
Take `COc1ccc(/C(=N/O)c2ccccc2C2=Nc3ccccc3C(NCc3ccccc3)O2)cc1C` (stereo not given): the growth inhibition was 2% (inactive).
To `CCCC(=O)OC(OC(=O)CCC)c1ccc([N+](=O)[O-])o1` belongs 22% (inactive).
To `O=C(/C(=C/c1ccccc1)CBr)c1ccccc1` belongs 22% (inactive).
Consider `O=C(Cc1ccccc1F)NC1=C(Cl)C(=O)c2ccccc2C1=O`, for which the growth inhibition was 14% (inactive).
Next, `Cc1cccc(N2CCN(C(=O)/C(=C/c3ccccc3)NC(=O)c3ccccc3)CC2)c1`: -1% (inactive).
Consider `OCC(O)C(O)C(O)C(O)c1nc2ccccc2[nH]1` (stereo not given), for which the growth inhibition is -2% (inactive) and -4% (inactive).
As for `c1cc(Nc2ccc3c(c2)OCO3)c2cc(C3CCCCC3)ccc2n1`, the growth inhibition is 4% (inactive).
To `Cc1ccc2nc(N/N=C/c3ccc(C)s3)cc(C)c2c1` belongs 22% (inactive); to `COc1cc(NCCCCCNC(C)C)c2ncccc2c1Cl`, 8% (inactive).
On to `COc1cccc2c1C(=O)c1c(O)c3c(c(O)c1C2=O)CC(O)(C(=O)CO)CC3OC1CC(N)C(O)C(C)O1` (stereo not given), for which the growth inhibition is 13% (inactive) and 24% (inactive) and 34% (inactive).
For `COc1ccc2cc(CN3CCC(C4CCN(Cc5ccc6cc(OC)ccc6c5)CC4)CC3)ccc2c1`, the growth inhibition was 1% (inactive).
Next, `CC(=O)O/N=C/c1c2ccccc2cc2ccccc12`: 55% (inactive).
`CC[C@@]1(OC(=O)CN(C)C)C(=O)OCc2c1cc1n(c2=O)Cc2cc3ccccc3nc2-1`: the growth inhibition is 95% (active).
For the compound `CC1(C)CC(=O)C(C(CC(c2ccccc2)c2cc3c(cc2O)OCO3)C2=C(O)CC(C)(C)CC2=O)=C(O)C1` (stereo not given), the growth inhibition is 11% (inactive).
To `CCCCCCC(CCl)c1sc(-c2csc(CCNC(=O)OC(C)(C)C)n2)nc1C(=O)OC` (stereo not given) belongs -23% (inactive); to `CCOC(=O)C1=C(C)NC(C)=C(C(=O)OCC)C1c1cccc([N+](=O)[O-])c1`, 34% (inactive); to `COc1nc(N)c(N=CC(OC(C)=O)C(OC(C)=O)C(COC(C)=O)OC(C)=O)c(=O)n1C` (stereo not given), -3% (inactive) and -10% (inactive) and 6% (inactive).
In the case of `Cc1ccc2c(/C=C/c3ccc(N(C)C)cc3)ccnc2c1C`, the growth inhibition was 9% (inactive).
Next, `Cc1cc(SC#N)ccc1O`: 13% (inactive) and 4% (inactive) and -2% (inactive).
For `O=C1C(Br)=CC(Br)(Br)C=C1Br`, the growth inhibition was 99% (active).
